# From the supplement of paper PMC10037445
# “And” between values parts separate entries of the source, which are not always exact repeats. Equal entries are not always repeated. In all, about 2,900 compounds were measured (“IRF Lucia reporter activity, fold change vs agonist alone”: median about 0.9, highest 2% from about 2.8 on). Only a selection was taken, and the highest values are over-represented in it overall.
# Columns and labels:
# [1] = system: RAW-Dual; experiment: IRF Lucia reporter activity, fold change vs agonist alone; higher = enhanced IRF activity; conditions: library stock concentration (final ~1000-fold dilution): 10 mM; cytotoxicity flag (confluency mask): not cytotoxic; agonist: MPLA (TLR4) […]
# Outline: (§1)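 Supernatant from RAW-Dual macrophages was read after 20 hours for IRF by QuantiLuc luminescence and for NF-κB by QuantiBlue absorbance at 620 nm. The cells (50,000 cells/well in DMEM, 384-well plates, 37 °C, 5% CO2) had received 50 nL of library stock by pin tool and, 1 h later, a PRR agonist. Reporter activity is expressed relative to agonist-alone wells as fold change, and wells were flagged cytotoxic if IncuCyte confluency was under 70% of agonist controls in both mask sets.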
# [2] = system: RAW-Dual; experiment: IRF Lucia reporter activity, fold change vs agonist alone; cytotoxicity flag (confluency mask): not cytotoxic; higher = enhanced IRF activity
# Outline: as §1
# [3] = system: RAW-Dual; experiment: IRF Lucia reporter activity, fold change vs agonist alone; cytotoxicity flag (confluency mask): cytotoxic (confluency <70% of control); higher = enhanced IRF activity
# Outline: as §1
# [4] = agonist: 3'3'-cGAMP (STING) 10 ug/mL
structure (smiles),measurement,setting,value
CCCc1nc(C)c2c(=O)[nH]c(-c3cc(S(=O)(=O)N4CCN(CC)CC4)ccc3OCC)nn12.Cl.O.O.O,IRF Lucia reporter activity,[1],0.917
CCCc1nc(C)c2c(=O)[nH]c(-c3cc(S(=O)(=O)N4CCN(CC)CC4)ccc3OCC)nn12.Cl.O.O.O (library stock concentration (final ~1000-fold dilution): 10 mM),IRF Lucia reporter activity,[2]; [4],0.839
same,IRF Lucia reporter activity,[2]; agonist: LPS (TLR4) 0.1 ug/mL,0.967
O=C(NCCN1CCOCC1)Nc1nc2ccc(Sc3nnc4ccc(-c5ccc(F)cc5)nn34)cc2s1,IRF Lucia reporter activity,[1],0.994
O=C(NCCN1CCOCC1)Nc1nc2ccc(Sc3nnc4ccc(-c5ccc(F)cc5)nn34)cc2s1 (library stock concentration (final ~1000-fold dilution): 10 mM),IRF Lucia reporter activity,[2]; [4],1.09
same,IRF Lucia reporter activity,[2]; agonist: LPS (TLR4) 0.1 ug/mL,1.23
CC1=C(CSC(=S)N2CCCCC2)C(=O)c2ccccc2C1=O (library stock concentration (final ~1000-fold dilution): 10 mM),IRF Lucia reporter activity,[3]; [4],0.553
same,IRF Lucia reporter activity,[3]; agonist: LPS (TLR4) 0.1 ug/mL,0.0143
COc1cc2c(cc1OC(C)C)C(c1ccc(Cl)cc1)N(c1ccc(N(C)CC3CCC(N4CCN(C)C(=O)C4)CC3)cc1)C(=O)C2 (stereo not drawn) (library stock concentration (final ~1000-fold dilution): 10 mM),IRF Lucia reporter activity,[2]; [4],0.135
same,IRF Lucia reporter activity,[2]; agonist: LPS (TLR4) 0.1 ug/mL,1.35
CC(N)C1CCC(C(=O)Nc2ccncc2)CC1.Cl.Cl (stereo not drawn),IRF Lucia reporter activity,[1],0.773
CC(N)C1CCC(C(=O)Nc2ccncc2)CC1.Cl.Cl (stereo not drawn) (library stock concentration (final ~1000-fold dilution): 10 mM),IRF Lucia reporter activity,[2]; [4],0.926
same,IRF Lucia reporter activity,[2]; agonist: LPS (TLR4) 0.1 ug/mL,0.81
Oc1cccc(-c2nc(N3CCOCC3)c3oc4ncccc4c3n2)c1 (library stock concentration (final ~1000-fold dilution): 10 mM),IRF Lucia reporter activity,[2]; [4],0.381
same,IRF Lucia reporter activity,[2]; agonist: LPS (TLR4) 0.1 ug/mL,1.94
Nc1ccc(C(=O)Nc2cccc(-c3nc(N4CCOCC4)c4oc5ncccc5c4n3)c2)cn1 (library stock concentration (final ~1000-fold dilution): 10 mM),IRF Lucia reporter activity,[2]; [4],0.205
same,IRF Lucia reporter activity,[2]; agonist: LPS (TLR4) 0.1 ug/mL,3.93
Nc1ccc(-c2cccc(C(=O)Nc3cnc4nc(N5CCOCC5)oc4c3)n2)cn1 (library stock concentration (final ~1000-fold dilution): 10 mM),IRF Lucia reporter activity,[2]; [4],0.717
same,IRF Lucia reporter activity,[2]; agonist: LPS (TLR4) 0.1 ug/mL,1.48
Oc1cccc(-c2nc(N3CCOCC3)c3oc4ncccc4c3n2)c1,IRF Lucia reporter activity,[1],1.42
Nc1ccc(C(=O)Nc2cccc(-c3nc(N4CCOCC4)c4oc5ncccc5c4n3)c2)cn1,IRF Lucia reporter activity,[1],3.52
O=C(CCCCCCC(=O)N/N=C/c1ccc(N(c2ccccc2)c2ccccc2)cc1)NO (library stock concentration (final ~1000-fold dilution): 10 mM),IRF Lucia reporter activity,[3]; [4],0.0199
same,IRF Lucia reporter activity,[3]; agonist: LPS (TLR4) 0.1 ug/mL,0.533
Cc1ccc(Oc2ccnc3cc(-c4cnn(C5CCNCC5)c4)ccc23)cc1 (library stock concentration (final ~1000-fold dilution): 10 mM),IRF Lucia reporter activity,[3]; [4],0.0554
same,IRF Lucia reporter activity,[3]; agonist: LPS (TLR4) 0.1 ug/mL,0.134
CCC(C)(Nc1ccnc(-c2c[nH]c3ncccc23)n1)C(=O)NCC(F)(F)F (stereo not drawn),IRF Lucia reporter activity,[1],0.41
CCC(C)(Nc1ccnc(-c2c[nH]c3ncccc23)n1)C(=O)NCC(F)(F)F (stereo not drawn) (library stock concentration (final ~1000-fold dilution): 10 mM),IRF Lucia reporter activity,[2]; [4],0.291
same,IRF Lucia reporter activity,[2]; agonist: LPS (TLR4) 0.1 ug/mL,0.35
Cc1cc(N2CCN(C3CNC(C(=O)N4CCSC4)C3)CC2)n(-c2ccccc2)n1 (stereo not drawn) (library stock concentration (final ~1000-fold dilution): 10 mM),IRF Lucia reporter activity,[2]; [4],0.982
same,IRF Lucia reporter activity,[2]; agonist: LPS (TLR4) 0.1 ug/mL,1.22
Cc1cc(N2CCN(C3CNC(C(=O)N4CCSC4)C3)CC2)n(-c2ccccc2)n1 (stereo not drawn),IRF Lucia reporter activity,[1],1.02
Cc1ccc2nc(NCCN)c3ncc(C)n3c2c1 (library stock concentration (final ~1000-fold dilution): 10 mM),IRF Lucia reporter activity,[2]; [4],2.21
same,IRF Lucia reporter activity,[2]; agonist: LPS (TLR4) 0.1 ug/mL,3.5
same,IRF Lucia reporter activity,[3]; agonist: LPS (TLR4) 0.1 ug/mL,0.0229 and 0.0291
CCOc1nc2cccc(C(=O)OCc3oc(=O)oc3C)c2n1Cc1ccc(-c2ccccc2-c2nc(=O)o[nH]2)cc1 (library stock concentration (final ~1000-fold dilution): 10 mM),IRF Lucia reporter activity,[2]; [4],1.04
same,IRF Lucia reporter activity,[2]; agonist: LPS (TLR4) 0.1 ug/mL,1.16
CCOc1nc2cccc(C(=O)OCc3oc(=O)oc3C)c2n1Cc1ccc(-c2ccccc2-c2nc(=O)o[nH]2)cc1,IRF Lucia reporter activity,[1],1.16
CNS(=O)(=O)CC1CCC(N(C)c2ncnc3[nH]ccc23)CC1.O=C(O)/C=C\C(=O)O (stereo not drawn) (library stock concentration (final ~1000-fold dilution): 10 mM),IRF Lucia reporter activity,[2]; [4],0.106
same,IRF Lucia reporter activity,[2]; agonist: LPS (TLR4) 0.1 ug/mL,0.264
O=c1cc(N2CCOCC2)oc2c1ccc1ccccc12 (library stock concentration (final ~1000-fold dilution): 2 mM),IRF Lucia reporter activity,[2]; [4],0.778
same,IRF Lucia reporter activity,[2]; agonist: LPS (TLR4) 0.1 ug/mL,1.01
CC1CN(CC(=O)Nc2ccc3c(c2)Cc2cccc(-c4cc(=O)cc(N5CCOCC5)o4)c2S3)CC(C)O1 (stereo not drawn) (library stock concentration (final ~1000-fold dilution): 10 mM),IRF Lucia reporter activity,[2]; [4],0.508
same,IRF Lucia reporter activity,[2]; agonist: LPS (TLR4) 0.1 ug/mL,6.62
